Hit rate of the full screen: of about 320,000 compounds, about 22,000 (6.9%) were called active. Where a call stands in place of a potency, no number is given. Roughly 27% stayed inconclusive and do not appear here. This is one part of a sample in which actives are shown more often than they occur. Calls follow the shape of the dose curve; as a rule, active = well fitted inhibition curve with a large enough effect; inconclusive = small, poorly fitted or top-dose-only effect, or another doubt; inactive = no such curve, though single readings can be large or run the other way.
Test: Primary qHTS for delayed death inhibitors of the malarial parasite plastid, 96 hour incubation
Conditions: P. falciparum luciferase reporter growth; series mostly up to 28.7 µM
Procedure, shortened: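 96 h incubation, 37 C, 5% CO2, of luciferase-reporter P. falciparum-infected RBCs (2% hematocrit, 0.05% parasitemia final) with test compounds; endpoint luminescence.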
Potency is read from the fitted curve at half-maximal effect.

SMILES	Potency
Cc1ccc2c(c1)N(CC(=O)N1CCC(C)CC1)C(=O)c1cccnc1O2	inactive
CN(C)S(=O)(=O)c1ccc(Cl)c(NC(=O)COC(=O)CC(NC(N)=O)c2ccc(Cl)cc2)c1 (configuration not stated)	inactive
Cc1ccc(OCCNC(=O)CN2C(=O)NC3(CCCC3)C2=O)cc1	inactive
Cc1ccccc1C(=O)NCC(c1ccco1)N1CCc2ccccc21 (configuration not stated)	inactive
Cc1ccccc1N1CCN(C2CCCN(C(=O)c3ocnc3C)C2)CC1 (configuration not stated)	inactive
COc1ccc(C[C@H](C(=O)O)N2C(=O)c3ccc(C(=O)O)cc3C2=O)cc1	inactive
Cc1ccc2c(c1)N(C(=O)CCC(=O)NCc1cccnc1)CCO2	inactive
CCN1CCN(c2nc3c(c(=O)[nH]2)CCC3)CC1	inactive
COc1ccccc1C(=O)NC(CCSC)C(=O)N1CCN(C(C)=O)CC1 (configuration not stated)	inactive
O=C(Nc1ccccc1C(=O)O)c1ccc(N2C(=O)C3CC=CCC3C2=O)cc1 (configuration not stated)	inactive
CCOC(=O)N1CCN(Cc2nc3ccc([N+](=O)[O-])cc3c(=O)n2-c2cccc(OC)c2)CC1	2.33 µM (active)
O=C(O)c1cnn2c(C(F)(F)F)cc(-c3ccccc3)nc12	inactive
Cc1ccc(S(=O)(=O)N2CCC(C(=O)N[C@@H](C)C(=O)NCc3ccco3)CC2)cc1	inactive
Cc1ccc(-n2c(C)nnc2SCC(=O)NC2CC2)cc1	inactive
Cn1nc(C(F)(F)F)c(-c2ccc(F)cc2)c1NC(=O)CSCC(=O)O	inactive
COc1ccc(C2CC(c3ccccc3)=NN2C(=O)c2ccc(Cl)c([N+](=O)[O-])c2)cc1 (configuration not stated)	inactive
O=S(=O)(c1ccc(SCc2ccc(Br)cc2)nc1)N1CCOCC1	inactive
COc1cccc(NC(=O)c2ccc(S(=O)(=O)N(C)C)cc2)c1	inactive
N=c1c2c3c(sc2ncn1N)CCCC3	inactive
CC(Cc1cccs1)N(Cc1ccc(Cl)cc1)C(=O)c1ccncc1 (configuration not stated)	13.1 µM (active)
CC(=O)O[C@H]1c2ccccc2-c2ccccc2[C@@H]1OC(C)=O	inactive
O=C1C2C3C=CC(C4CC34)C2C(=O)N1/N=C/c1ccc(-c2ccccc2[N+](=O)[O-])o1 (configuration not stated)	13.1 µM (active)
COc1ccc(Cl)cc1NC(=O)COc1ccc2c(c1)OCO2	inactive
Cc1ccc(C(=O)NCC(=O)OCc2nnc(-c3ccccc3)o2)cc1	inactive
OC(c1ccc(Cl)cc1)C(CN1CCOCC1)c1ccccc1 (configuration not stated)	2.08 µM (active)
CCOC(=O)c1c(NC(=O)NC(C)(C)C)sc2c1CCN(C)C2	4.15 µM (active)
O=c1ccc2cc(S(=O)(=O)Nc3ccccc3F)ccc2o1	inactive

Reference: PubChem BioAssay AID504834 (National Center for Advancing Translational Sciences (NCATS), 2011)
